Bioassay records (PubChem)
Only some compounds are listed: those with a hit (about 9% of all), similar ones and a draw of the others.
BAZ2B block – qHTS Assay for Inhibitors of BAZ2B; AlphaScreen BAZ2B-H3K14Ac peptide displacement; Bromodomain adjacent to zinc finger domain protein 2B (Homo sapiens), Q9UIF8; hit rate 4.4% among 360,000; Potency, µM (titrated, usually from 114 µM), for the others: at the highest dose activity change, negative = inhibition, usual class: inhibitors; note: % is set by controls: 0 for no effect and ±100 for the full control effect; nearly all actives have a fitted effect of over 60% in size
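Multi-concentration screen (max 110 uM) measuring displacement of acetylated histone H3 peptide from BAZ2B by AlphaScreen, using 50 nM protein, 50 nM peptide and 10 ug/mL streptavidin donor plus Ni-chelate acceptor beads.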
ALOX12 inh – Primary qHTS assay for inhibitors of human arachidonate 12S-lipoxygenase (ALOX12): Round 2; Polyunsaturated fatty acid lipoxygenase ALOX12 (Homo sapiens), P18054; purified 12hLO, xylenol orange hydroperoxide absorbance; hit rate 1.1% among 580,000; Potency, µM (series often up to 108 µM), inactives show at the highest dose activity change, negative = inhibition, usual class: inhibitors; note: % is set by controls: 0 for no effect and ±100 for the full control effect
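Hydroperoxide product was detected by ferrous iron/xylenol orange as the 573 to 405 nm absorbance ratio. Arachidonic acid at 40 uM (final) was turned over for 30 min at room temperature by 150 nM human 12hLO, pH 7.0 Hepes buffer, after 15 min compound preincubation.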
HP1b binding inh – HTS for Inhibitors of HP1-beta Chromodomain Interactions with Methylated Histone Tails; Chromobox protein homolog 1 (Homo sapiens), P83916; AlphaScreen HP1-beta / biotin-H3K9me3 peptide binding; Potency, µM (highest dose often 114 µM), for the others: top-dose activity change, negative = inhibition, hits mostly inhibitors; hit rate 0.56% among 390,000; note: nearly all actives have a fitted effect of over 70% in size
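AlphaScreen: HP1-beta (50 nM) preformed 30 min with biotin-H3(1-18)K9me3 peptide (50 nM) in PBS pH 7.4, 0.01% Tween-20. Compound added for 30 min at RT, then streptavidin donor/nickel chelate acceptor beads (10 ug/mL) for 30 min.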
G9a block – qHTS Assay for Inhibitors of Histone Lysine Methyltransferase G9a; Histone-lysine N-methyltransferase EHMT2 (Homo sapiens), Q96KQ7; G9a H3K9 monomethylation, AlphaScreen, 2 h; Potency, µM (series often up to 102 µM), without a hit: at the highest dose activity, negative = inhibition, usual class: inhibitors; hit rate 8.8% among 350,000; AID 504332, 2011; note: % is set by controls: 0 for no effect and ±100 for the full control effect; nearly all actives have a fitted effect of over 75% in size
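Step 1: enzyme (final 20 nM) with compound, 15 min RT. Step 2: substrate peptide 500 nM and SAM 20 uM, 2 h RT. Step 3: anti-H3K9me1 antibody and AlphaScreen beads, 10 min, then plate read.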
PLK1 PBD block – qHTS for Inhibitors of PLK1-PDB (polo-like kinase 1 - polo-box domain): Primary Screen | Serine/threonine-protein kinase PLK1 (Homo sapiens), P53350 | Plk1 PBD binding of FITC phosphopeptide, fluorescence polarization | Potency, µM, without a hit: max response, negative = inhibition, most hits filed as inhibitors | hit rate 2.8% among 360,000 | AID 720504, 2013; note: series mostly up to about 57 µM; % is set by controls: 0 for no effect and ±100 for the full control effect; nearly all actives have a fitted effect of over 65% in size
Target sequence (P53350 whole entry, looked up, the tested form may be a part): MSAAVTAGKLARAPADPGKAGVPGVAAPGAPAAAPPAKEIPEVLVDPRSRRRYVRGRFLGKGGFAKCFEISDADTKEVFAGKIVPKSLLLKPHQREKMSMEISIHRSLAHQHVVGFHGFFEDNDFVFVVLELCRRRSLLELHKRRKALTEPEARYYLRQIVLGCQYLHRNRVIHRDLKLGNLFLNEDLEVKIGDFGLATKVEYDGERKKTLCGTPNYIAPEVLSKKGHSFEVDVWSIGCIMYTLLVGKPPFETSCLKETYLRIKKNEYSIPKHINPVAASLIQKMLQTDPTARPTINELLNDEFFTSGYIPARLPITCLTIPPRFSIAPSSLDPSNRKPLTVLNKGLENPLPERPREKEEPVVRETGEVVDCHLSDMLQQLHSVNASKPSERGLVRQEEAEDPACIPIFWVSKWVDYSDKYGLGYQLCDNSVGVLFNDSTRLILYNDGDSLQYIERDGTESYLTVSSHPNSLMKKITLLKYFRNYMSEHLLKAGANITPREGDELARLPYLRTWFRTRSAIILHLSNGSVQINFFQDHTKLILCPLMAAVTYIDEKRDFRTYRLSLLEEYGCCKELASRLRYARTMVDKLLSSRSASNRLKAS
JMJD2A Tudor inh – qHTS Assay for Inhibitors of JMJD2A-Tudor Domain | Lysine-specific demethylase 4A (Homo sapiens), O75164 | AlphaScreen JMJD2A-Tudor / H3K4me3 peptide binding | Potency, µM (series often up to 114 µM), inactives show top-dose activity change, negative = inhibition, actives largely listed as inhibitors | hit rate 4.4% among 390,000 | AID 504339, 2011; note: % is set by controls: 0 for no effect and ±100 for the full control effect; nearly all actives have a fitted effect of over 50% in size
Active calls of the source: *; ? = inconclusive; nt = no result shown; ! = repeats disagree; [ ] = dose if it differs, or a comment. Calls come from the whole dose curve; as a rule, active = well fitted curve in the direction sought with a large enough effect; inconclusive = small, poorly fitted or top-dose-only effect, or another doubt; inactive = no such curve, though single readings can be large; an effect the other way counts as inactive or inconclusive. Potency is the fitted concentration of half-maximal effect.

SMILES | BAZ2B block | ALOX12 inh | HP1b binding inh | G9a block | PLK1 PBD block | JMJD2A Tudor inh
CN(C)c1ccc(CNC(=O)CCCN2C(=O)c3cccnc3Oc3ccc(Cl)cc32)cc1 | ? | ? | 8% | 11µM* | nt | ?
COc1ccc(NC(=O)CSCc2ccc(Br)cc2)c(OC)c1 | nt | 2% | nt | nt | nt | nt
CCCC1(C)SC(NC(C)=O)=NN1C(C)=O (stereo not given) | 4% | -8% | 13% | -27% | -1% | -12%
Cc1cc2oc(C(=O)N3CCN(CCc4ccccn4)CC3)c(C)c2cc1C | -26% | -4% | 24% | 13% | 3% | 14%
CS(=O)(=O)c1ccc(Nc2nc(C(N)COCc3ccccc3)cs2)cc1 (stereo not given) | nt | 12% | nt | nt | -13% | nt
CCN(c1ccccc1)S(=O)(=O)c1ccc(OC)c(NC(=O)c2ccccc2OC)c1 | -1% | -6% | 20% | -17% | -1% | -14%
O=C1CSc2ccc(S(=O)(=O)N3CCN(c4ccccc4)CC3)cc2N1 | -4% | 7% | 9%[57 µM] | 15%[0.0925 µM] | -1% | -1%
Cc1ccc(NC(=O)c2ccccc2)cc1C | 8% | -2% | 23% | -13%[2.33 µM] | -12% | -9%
O=C(COC(=O)c1ccccn1)c1ccc(Br)cc1 | 25µM* | -24% | 18% | 50µM* | -1% | 28µM*
Cc1cc(C)c(S(=O)(=O)c2ccccc2)c(OC(=O)c2c(Cl)cccc2Cl)n1 | 2% | 0% | 13% | 19%[59 µM] | -11% | -16%
COc1ccc(NCc2nnc(SCC(=O)c3ccc(C)cc3)o2)cc1 | ? | -1% | -23% | 14µM* | ? | ?
O=[N+]([O-])c1ccc(S(=O)(=O)Nc2cccc(-c3ccc(N4CCOCC4)nn3)c2)cc1 | -26% | -9% | 9% | 25µM* | -10% | -15%
C=Cc1ccc(Cn2c(C(=O)O)c(CNCc3ccccc3)c3ccc(C)cc32)cc1 | 50µM* | ? | 0% | ? | nt | ?
CC(=O)C[C@@H](O)CC(=O)[C@H]1OC(=O)CCCCCc2ccccc21 | nt | ? | 71% | nt | -5% | -7%
O=C(Nc1cccc(C(F)(F)F)c1)c1ccc2nc(-c3ccco3)c(-c3ccco3)nc2c1 | 50µM* | -39% | -92% | ? | 5.3µM* | 20µM*
CC(=O)n1c(-c2ccccc2)c(CO)c2ccccc21 | -8%[57.1 µM] | -8% | 32% | 15% | 3% | 1%
COc1ccc(C[C@H](NC(=O)[C@@H]2C[C@@H](NC(=O)Nc3cccc(F)c3)CCN2C(=O)[C@H](C)O)C(N)=O)cc1 | nt | -24% | nt | nt | nt | nt
S=C(Nc1ccc(Cl)c(Cl)c1)N1CCOCC1 | 8% | -3% | 28% | -10%[59 µM] | -9% | -11%
CN(C)c1ccc(CN(Cc2ccco2)C(=O)c2ccco2)cc1 | ? | 2% | ? | 45µM* | 24µM* | 32µM*
Cc1ccc(/C=N/N2CCCCC2)o1 | -16% | 3% | 2% | ? | -10% | -7%
O=[N+]([O-])c1cccc(-c2cnc3ccccc3n2)c1 | -10% | 76% | 21% | -23% | -9% | -13%
c1ccc2c(c1)nc(-c1ccncc1)n2CCNc1nc(CN2CCCCC2)cs1 | -36% | 1% | 38% | 50µM* | -9% | -9%
CCC(C)NC(=O)Cc1ccc(NC(=O)N2CCCCc3ccccc32)cc1 (stereo not given) | -2% | -2% | 21% | 22%[59 µM] | nt | -11%
COc1cccc(NC(=O)Cn2nnc(C(=O)NCc3cccs3)c2N)c1 | -24% | -5% | 44% | 5% | -4% | -1%
CCC(NC(=O)CCl)c1ccc(C)cc1 (stereo not given) | -22% | -15% | -12% | -40% | 30µM* | 56µM*
SMILES | BAZ2B block | ALOX12 inh | HP1b binding inh | G9a block | PLK1 PBD block | JMJD2A Tudor inh
O=c1[nH]c2cc3c(cc2cc1C(c1nnnn1CC1CCCO1)N1CCCCCC1)OCCO3 (stereo not given) | ? | -5% | 20% | 11µM* | -15% | -14%
O=[N+]([O-])c1cc(/C=N/N2CCN(C3c4ccccc4-c4ccccc43)CC2)ccc1Cl | ? | -6% | -6% | ? | -2% | ?
COC(=O)c1c(C)oc2ccc(N(C(=O)c3ccncc3)S(=O)(=O)c3ccc(C)cc3C)cc12 | 3% | -8% | -1% | -14%[59 µM] | -22% | -30%
Cc1ccc(Nc2nnc(SCC(=O)NC(Cc3c[nH]c4ccccc34)C(=O)O)s2)cc1 (stereo not given) | 50µM* | ? | 1% | 13µM* | -7% | -23%
c1cncc(-c2nn[nH]n2)c1 | 1% | -16% | 16% | -19%[59 µM] | 2% | -30%
O=C(O)C/C(=C/c1cccc(Oc2ccc(Cl)cc2)c1)c1nc2ccccc2s1 | nt | 23% | nt | nt | nt | nt
CCc1ccc(N(CC(=O)NC2CCCCC2)C(=O)CNC(=O)c2ccco2)cc1 | 5% | 16% | 4% | 6%[59 µM] | -21% | ?
O=C(COC(=O)c1cnccn1)c1ccc([N+](=O)[O-])cc1 | ? | 0% | 5% | 25µM* | -15% | -15%
O=C(Nc1ccc(-c2nc3ncccc3o2)cc1)c1ccc([N+](=O)[O-])o1 | -15% | -3% | 33% | 20% | -5% | -6%
c1cncc(-c2[nH]ncc2CNCc2cccs2)c1 | nt | 7.1µM* | nt | nt | nt | nt
Cc1ccc2c(C)c(C(=O)N(Cc3ccc(N(C)C)cc3)C3CCS(=O)(=O)C3)oc2c1 (stereo not given) | 13µM* | -15% | ? | nt | -5% | 25µM*
CCCN1C(=O)/C(=C2\SC(N3CCCCC3)=NC2=O)c2ccccc21 | 16µM* | -15% | -70% | 22µM* | -9% | 40µM*
O=C(NCc1ccc(Cl)cc1)c1ccc2c(c1)NC(=O)C(CS(=O)(=O)Cc1ccc(F)cc1Cl)N2 (stereo not given) | 10%[57.1 µM] | ? | 18% | 16µM* | nt | ?
[O-]/C(=C(\C(=S)NCc1ccc2c(c1)OCO2)[n+]1ccccc1)c1ccc(Cl)s1 | 45µM* | -19% | -10% | 28µM* | ? | -33%
NC(=O)Cc1nc2scc(-c3ccccc3)c2c(=O)[nH]1 | -19% | ? | -6% | 14µM* | ? | -10%
Cc1[nH][nH]c(=O)c1N=Nc1ccccc1C#N | ? | ? | nt | 45µM* | nt | nt
